Test results taken from PubChem BioAssay (NCI).
Several values for one entry are separate records, joined by “and”; a condition that tells them apart may be missing. Identical values can stand only once. The panel holds about 79,000 compounds, 15% with a hit somewhere; the sample as a whole holds those more often. A number with no mark means an inactive call. Activity calls are given as the source filed them. Cut-off read from the data, not from the text of the source: active = growth inhibition above about 70%; inactive = the rest.

Key:
[1] = NCI Yeast Anticancer Drug Screen. Data for the mec2-1 strain (AID 157); conditions: S. cerevisiae mec2-1 strain, at 50.0 µM, hits give high values
Outline: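 Vehicle-treated cultures served as reference for growth inhibition of compound-exposed mec2-1 yeast.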

[2] = NCI Yeast Anticancer Drug Screen. Data for the sgs1 mgt1 strain (AID 161);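 note: 0% = growth of cultures given vehicle only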; conditions: S. cerevisiae sgs1 mgt1 strain, at 50.0 µM, hits give high values
Outline: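 Inhibition of yeast growth, normalised to vehicle-treated controls, is reported for a strain bearing genetic alterations in DNA damage repair.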

[3] = NCI Yeast Anticancer Drug Screen. Data for the cln2 rad14 strain (AID 165);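 note: 0% = growth equal to vehicle treated cultures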; conditions: S. cerevisiae cln2 rad14 strain, at 50.0 µM, hits give high values
Outline: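 Each compound was tested on cln2 rad14 yeast. Inhibition of growth was calculated against vehicle-exposed controls.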

[4] = NCI Yeast Anticancer Drug Screen. Data for the bub3 strain (AID 167); conditions: S. cerevisiae bub3 mutant strain, at 50.0 µM, hits give high values
Outline: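 Yeast carrying a defined mutation is treated with each compound, and growth is compared with that of vehicle-exposed cells to give inhibition.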

[5] = NCI Yeast Anticancer Drug Screen. Data for the mlh1 rad18 strain (AID 175); conditions: S. cerevisiae mlh1 rad18 strain growth inhibition; at 50.0 µM; hits give high values
Outline: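 Vehicle-treated cultures served as the reference for growth inhibition in a yeast strain carrying DNA damage repair alterations exposed to each compound.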

[6] = NCI Yeast Anticancer Drug Screen. Data for the rad50 strain (AID 155);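 note: 0% = growth of vehicle-only cultures of the same strain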; conditions: S. cerevisiae rad50 strain growth inhibition; at 50.0 µM; hits give high values
Outline: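 Genetically altered yeast (DNA repair pathway); compound treatment; growth inhibition vs vehicle ctrl.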

| SMILES | growth inhibition [1] | growth inhibition [2] | growth inhibition [3] [%] | growth inhibition [4] | growth inhibition [5] | growth inhibition [6] |
| --- | --- | --- | --- | --- | --- | --- |
| CN1CN(c2ccccc2)C2(CCN(CCCSc3ccccc3NC(=O)/C=C/c3ccccc3)CC2)C1=O | -3.95% | 18.8% | 18.9 | 41.3% | 34.2% | – |
| O=C(CN1CCOCC1)c1ccccc1 | -4.1% and -13.4% | -2.65% and -9.4% | – | -3.85% and -14.3% | -1.85% and -22.9% | -1.55% and -6.6% |
| O=C1c2c(ccc3ccccc23)CN2CCCCC12 (centres undefined) | – | 61.9% | 14 | 40.4% | 45.2% | 42.2% |
| CCOP(=O)(CN(CCO)CCO)OCC | 12% | 11.4% | 0 | -6.5% | 4.25% | – |
| CCC1(OC(=O)CNC)C(=O)OCc2c1cc1n(c2=O)Cc2cc3ccccc3nc2-1 (centres undefined) | 83.7% (active) | 76.3% (active) | 60.2 | 72% (active) | – | – |
| CNP1(NC)=NP(N(C)C)(N(C)C)=NP(N(C)C)(N(C)C)=N1 | 0.45% | -3% | -19.4 | 11.6% | 13.2% | – |
